Screening results deposited in PubChem by National Center for Advancing Translational Sciences (NCATS).
Epigenetic derep = regulators of epigenetic silencing causing reporter derepression in mouse cells; actives 0.2% (n = 280,000); murine LDR cells, GFP reporter derepression, 30 h; AID 1865; Potency, µM (doses to about 53.9 µM), without a hit: top-dose GFP activation, hits mostly activators; further: potency means the concentration at half of the fitted maximal effect; % of control where 0% means no effect; nearly all actives have a fitted effect of over 60% in size
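In this reporter-derepression format, murine cells bearing a silenced integrated CMV-GFP locus incubate with test compound (30 h, 37 C), then are washed and imaged; fluorescent objects of 20–120 um count as induced cells.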
CBFb-RUNX1 inh = inhibitors of human CBF-beta and RUNX1 interaction; AlphaScreen CBFb-His/RUNX1-biotin binding, biochemical; Potency, µM (top dose mostly 59.8 µM), without a hit: top-dose activity, negative = inhibition, most hits filed as inhibitors; 230,000 tested, under 10 active; AID 1477; further: % of control where 0% means no effect
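Bead-based AlphaScreen assay; binding partners His-tagged CBF-beta and biotinylated RUNX1 at 30 nM each. Compound exposure 15 min after a 20-min protein preincubation; bead step 90 min; all steps at room temperature.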
IL-2 act = activators of IL-2; actives 0.065% (n = 360,000); AID 652025; activation, % (series mostly up to about 46 µM); IL-2 activation reporter assay, cell-based qHTS; stimulated with anti-CD3/CD4/CD28 beads; in transgenic mouse T cells; in the data active means activation above about 50%; inconclusive means mostly about 30% to 49%; further: 0% is about no effect
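Quantitative HTS in unstimulated transgenic mouse T cells, with memory T cells as non-tolerant control and PMA/ionomycin as tolerance-bypass control. Compound pretreatment lasted 60 minutes before 18 h bead stimulation; EGFP/DsRed fluorescence read.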
TRHR ag = agonists of human TRH receptor. P34981. TRHR cells, calcium flux fluo-8, FDSS agonist mode. activation, % at 2 µM. actives 0.18% (n = 360,000). AID 493084; in the data active means activation above about 30%; further: 0% is about no effect
Target sequence (P34981 whole entry, looked up): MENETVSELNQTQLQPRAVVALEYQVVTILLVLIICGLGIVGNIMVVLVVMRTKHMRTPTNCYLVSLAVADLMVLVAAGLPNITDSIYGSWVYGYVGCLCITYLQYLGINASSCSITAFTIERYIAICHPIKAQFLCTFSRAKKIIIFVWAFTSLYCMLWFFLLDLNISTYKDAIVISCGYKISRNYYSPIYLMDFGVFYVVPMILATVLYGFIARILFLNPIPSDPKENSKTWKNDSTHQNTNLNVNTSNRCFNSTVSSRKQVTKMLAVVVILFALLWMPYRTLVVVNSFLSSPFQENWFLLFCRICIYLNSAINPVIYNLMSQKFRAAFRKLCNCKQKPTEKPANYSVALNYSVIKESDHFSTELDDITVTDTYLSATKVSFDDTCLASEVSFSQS
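TRHR-expressing cells loaded with fluo-8 calcium dye; 23 nL library compound pin-transferred, kinetic FDSS fluorescence (Ex 480/Em 530) recorded about 180 s for agonist-induced calcium release, before a 10 nM TRH EC20 addition for potentiator mode.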
MBNL1 CUG block = inhibitors of human MBNL1 binding to CUG repeat RNA | Q9NR56 | TR-FRET MBNL1-His/biotin-(CUG)12 binding, 665/545 ratio | Potency, µM (doses to about 57.5 µM), for the others: at the top dose activity change, negative = inhibition, hits mostly inhibitors | actives 0.036% (n = 280,000) | AID 2675; active means well fitted inhibition curve with a large enough effect in the signal ratio, with a control signal flat, not every such curve was filed as active; inconclusive means small, poorly fitted or top-dose-only effect, or effect the other way, or a change in a side signal; inactive means no such curve, though single readings can be large or run the other way; the % refers to the signal ratio; further: potency means the concentration at half of the fitted maximal effect; on the % scale 0 is the no-effect control and ±100 the full control effect
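Ratiometric TR-FRET (665 over 545 nm, excitation 340 nm) tracks disruption of MBNL1-His/biotin-(CUG)12 complex after 60 min at room temperature, with compounds at 92 nM to 58 uM final.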
TRHR PAM = TRH receptor (human) allosteric enhancement; P34981; TRHR cells, fluo-8 calcium fluorescence, EC20 TRH enhancement; enhancement, % at 2 µM; actives 0.66% (n = 360,000); AID 493056; in the data active means enhancement above about 30%; further: 0% is about no effect
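Enhancer read-out: after compound pinning and an initial kinetic agonist-mode read, an EC20 of TRH (10 nM final) was injected and fluo-8 calcium signal (Ex 480/Em 530) followed at 1 s/cycle for 100 cycles in TRHR-expressing cells.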
* hit, by the source's call; ? = inconclusive; / = no result given; [ ] = another dose, or the depositor's remark. Sampled rows, rich in hits. Any-hit rate of the full collection: about 0.88%. Unless noted, the call rests on the fitted dose curve; in most records, active means well fitted curve in the direction sought with a large enough effect; inconclusive means small, poorly fitted or top-dose-only effect, or another doubt; inactive means no such curve, though single readings can be large; an effect the other way counts as inactive or inconclusive.

SMILES | Epigenetic derep | CBFb-RUNX1 inh | IL-2 act | TRHR ag | MBNL1 CUG block | TRHR PAM
Cc1ccc(C(=O)Nc2ccc(C(=O)N/N=C/c3cccnc3)cc2)cc1 | / | / | 1 | 1 | 7% | 0
O=C(CSCc1ccccc1)N=Nc1c(O)[nH]c2ccccc12 | -1% | -11% | 0 | -1 | ? | 1
O=c1[nH]c2ccc(S(=O)(=O)N3CCN(S(=O)(=O)c4ccc5c(c4)OCCO5)CC3)cc2[nH]c1=O | / | / | / | -1 | / | 4
COc1ccc(Cl)cc1NC(=O)NC1CCCCC1 | -3% | 2% | 0 | -1 | -6% | 32*
COc1ccc(NC(=O)c2c(NC(=O)CNCc3ccco3)sc3c2CCC3)cc1 | 25µM* | 6% | 0 | -1 | 0% | 13
Cc1cc(=O)oc2c(CN3CCCCC3)c(O)c(Cl)cc12 | 10% | 8% | 0 | -1 | 40% | 19
C/C(=N\NC(N)=O)C1(C)CCCCC1 | -5% | -4% | -4 | 0 | 8% | 35*
COc1cc2nc(NCc3ccccc3)n3nc(-c4ccccc4)nc3c2cc1OC | 0% | / | / | 0 | / | -4
CCc1ccc(NC(=O)CCNS(=O)(=O)c2ccc3c(c2)oc(=O)n3C)cc1 | -5% | / | / | 0 | / | 2
CCCCC(=O)N/N=C/c1ccc(-c2ccc([N+](=O)[O-])cc2)o1 | -1% | -4% | 0 | 5 | ? | -9
O=[S+]([O-])(c1ccc2nsnc2c1)N1CCN([S+](=O)([O-])c2c(F)cccc2F)CC1 | / | / | / | 1 | / | -1
Cc1ccc(Cn2c(C(=O)NCc3ccccc3Cl)cc3sccc32)cc1 | 1% | / | / | 2 | / | -2
COc1ccc(NC(=O)CN(c2ccccc2C)S(C)(=O)=O)c(OC)c1 | / | / | -1 | 0 | 0% | 31*
COC(=O)c1cnn2c1C(=O)N(Cc1cccs1)CC2 | 0% | -9% | -3 | 0 | -4% | 34*
Cc1cc(/C=C(/C#N)c2nc3ccccc3[nH]2)c(C)n1-c1ccccc1C(=O)O | 1% | 4% | -1 | 1 | ? | 0
C#CCn1c(=NC(=O)c2ccccc2[N+](=O)[O-])sc2cc(S(C)(=O)=O)ccc21 | ? | 15% | 1 | 0 | / | 30*
COc1ccc(Br)cc1CNC(=O)CN1CCSc2ccccc21 | -1% | / | / | 0 | / | -14
Cc1ccc(N=Nc2c(O)[nH]c3ccc(F)cc23)cc1 | ? | 7% | 269* | -1 | / | 4
CC(=O)Nc1ccc(NC(=O)c2cc([N+](=O)[O-])cc([N+](=O)[O-])c2)cc1 | / | / | -2 | 1 | ? | 38*
Cc1ccc(/C=C(\C#N)c2nc(-c3cc4c(ccc5ccccc54)oc3=O)cs2)cc1 | 2% | / | / | -1 | / | -2
Cc1ccc(-n2nc(CO)c(C(=O)NC(C)CCCc3ccccc3)n2)cc1C (stereo unspecified) | -2% | / | / | 3 | / | -3
NC(C(=O)O)c1nn[nH]n1 (stereo unspecified) | / | -11% | / | / | / | /
COc1cc(C(=O)OCCC(C)C)cc(OC)c1O | 0% | 4% | -1 | -1 | -4% | 11
O=[S+]([O-])(c1ccc2c(c1)OCCO2)N1CCN([S+](=O)([O-])c2c(F)cc(F)cc2Br)CC1 | / | / | / | -2 | / | -1
CC(C)C(OC(=O)CNC(=O)c1ccccc1)C(=O)Nc1cc(C(F)(F)F)ccc1Cl (stereo unspecified) | / | / | / | 1 | / | -6
SMILES | Epigenetic derep | CBFb-RUNX1 inh | IL-2 act | TRHR ag | MBNL1 CUG block | TRHR PAM
c1ccc(-c2noc(CSc3nnc(Cc4cccs4)n3-c3ccccc3)n2)cc1 | 0% | -4% | -1 | 1 | 4% | 40*
Cc1nnc2ccc(-c3cccc(NS(=O)(=O)c4ccccc4Cl)c3)nn12 | / | / | 0 | 0 | / | 36*
COc1ccc(CNc2nc3c(-c4ccc(C)cc4)nnn3c3ccccc23)cc1 | 4% | / | / | 0 | / | 44*
O=C1/C(=C\c2ccc(O)cc2)SC(=S)N1/N=C/c1ccc(O)cc1 | 0% | -9% | 17 | 52* | / | 10
O=C(COc1cc2oc(=O)c3c(c2cc1Cl)CCC3)NCc1ccncc1 | / | / | -1 | 0 | 5% | 36*
COc1ccccc1NC(=O)c1cc2ccc3cccnc3c2[nH]1 | 0% | / | / | 0 | / | 23
COc1ccc(C2C(C(=O)c3ccco3)=C(O)C(=O)N2c2nnc(C)s2)cc1 (stereo unspecified) | -6% | 1% | -2 | -1 | ? | 5
COC(=O)c1cc2oc(C)cc2n1Cc1ccc(Br)cc1F | 1% | / | / | 0 | / | -6
NS(=O)(=O)c1ccc(CCNC(=O)C(=O)c2cn(CC(=O)N3CCOCC3)c3ccccc23)cc1 | / | / | -1 | 0 | ? | 34*
Cc1ccc(Cl)cc1N1CCN(CCCNC(=O)Cn2ncc3c([nH]c4ccccc43)c2=O)CC1 | 0% | / | / | 0 | / | 54*
Cc1nnsc1C(=O)N/N=C/c1ccc2ccccc2c1O | 0% | ? | 2 | 65* | 21% | 15
CN(C)/C=N/c1nc2nccc(-c3ccccn3)n2n1 | -1% | 4% | 0 | 0 | 15% | 34*
Cc1cccc(CNC(=O)CCCN2C(=O)COc3ccc(C)cc32)c1 | -2% | / | / | -1 | / | 6
COc1ccc(/C=C2\SC(=S)N(CCCCCC(=O)Nc3cc(C)on3)C2=O)cc1OC | / | / | 80* | 0 | 1% | 2
C(=N\NC1=Nc2cccc3cccc1c23)/c1ccccc1 | 6% | 3% | 268* | -1 | 1% | -24
CCCCC1CCC(C(=O)N2CC(=O)Nc3ccc(F)cc3C2c2ccc(F)cc2)CC1 (stereo unspecified) | 1% | / | / | 1 | / | 2
C=CCc1cccc2cc(-c3nc4ccc(C)cc4[nH]3)c(=O)oc12 | 4µM* | / | / | 8 | / | -8
CCOc1ccccc1NC(=O)c1cc2ccc3cccnc3c2[nH]1 | 3% | / | / | -1 | / | 32*
COC(=O)c1ccc(/C=C/C(=O)c2ccc(OC)c(OC)c2)cc1 | 6% | -2% | -1 | 0 | -10% | 36*
Oc1cccc(/C=N/N2CCN(c3ccccn3)CC2)c1 | 0% | 1% | -1 | 0 | -1% | 1
CC1CCN(C(=O)Cn2cnc3c(cnn3C(C)(C)C)c2=O)CC1 | 11% | 8% | 2 | 0 | 0% | 30*
Cc1cc(C)c(S(=O)(=O)N2CCN(C(=O)C3COc4ccccc4O3)CC2)c(C)c1 (stereo unspecified) | / | / | -1 | 0 | / | 36*
O=S(=O)(c1ccc2ccccc2c1)N1CCCCCC1 | 0% | 2% | -1 | -1 | 21% | 31*
